Reference: publication PMC5540273 (PLoS ONE, 2017)

The compounds below were run on SIK2. Conditions: concentration: 1 μM, replicates: in singlicate; n = 1.
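Also: KINOMEscan kinase panel screen.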

Compared with CN(c1ccc(NC(=O)Nc2cc(C(F)(F)F)ccc2F)cc1)c1ccnc(Nc2ccc(S(N)(=O)=O)cc2)n1 [GW809893], Cc1ccc(S(=O)(=O)Nc2ccc(Nc3nccc(Nc4cccc5[nH]ncc45)n3)cc2)cc1 [GSK581271] is higher in “%Inh” value: 1% for the first, 67% for the second.

Compared with Nc1ncnc2c1nc(-c1ccccc1)n2-c1ccccc1 [SKF-97293], Nc1n[nH]c2cnc(-c3ccccc3)cc12 [SB-642124] is higher in “%Inh” value: 0% for the first, 2% for the second.

Going from CN1CCN(CCCNc2nccc(-c3c(-c4ccc(F)cc4)nn4cc(C(F)(F)F)ccc34)n2)CC1 [GW621581] to O=C(Nc1cccc(-c2nn3ccccc3c2-c2ccnc(Nc3cccc(C(F)(F)F)c3)n2)c1)c1c(F)cccc1F [GSK292658], the “%Inh” value falls from 70% to 0%.

First: COc1cc(Nc2nccc(N3CCC(NC(=O)Nc4cccc(C(C)=O)c4)C3)n2)cc(OC)c1OC (stereo not shown) [GSK1379753]
Second: COc1cccc(NC(=O)NC2CCN(c3ccnc(Nc4cc(OC)c(OC)c(OC)c4)n3)C2)c1 (stereo not shown) [GSK1379763]
The “%Inh” value of the first is lower: 0% for the first, 4% for the second.

Cl.Cl.NCC(C(=O)Nc1cc(Br)c(-c2ccnc3[nH]ccc23)s1)c1ccccc1 (stereo not shown) [GSK1269851] and Cl.Cl.NCC(NC(=O)c1cc(-c2ccccc2)c(-c2ccnc3[nH]ccc23)s1)c1ccccc1 (stereo not shown) [GSK1321561] are the same in “%Inh” value: 0% for the first, 0% for the second.

COc1ccc(Nc2nccc(NCCNC(=O)c3cc4ccccc4s3)n2)cc1 [GSK1379896] and COc1ccc(Nc2nccc(N3CCC(NC(=O)Nc4cccc(OC)c4)C3)n2)cc1 (stereo not shown) [GSK1379742] are the same in “%Inh” value: 0% for the first, 0% for the second.

First: Cc1ccc(F)c(C(=O)Nc2cccc(-c3nn4ccccc4c3-c3ccnc(Nc4cccc(F)c4)n3)c2)c1F [GSK361061]
Second: O=C(Nc1cccc(-c2nn3ccccc3c2-c2ccnc(Nc3cccc(F)c3)n2)c1)c1c(F)ccc(F)c1Cl [GSK357952]
The “%Inh” value of the first is higher: 29% for the first, 16% for the second.

First: Cc1cccc(Nc2nc(N[C@H]3CCNC3)ncc2C(N)=O)c1.Cl [GSK2197149]
Second: Cc1cccc(NC(=O)Nc2ccc(Oc3ncnc4ccn(C)c34)cc2)c1
The “%Inh” value of the first is higher: 30% for the first, 7% for the second.

Going from COc1cccc(C2=C(Nc3ccc(Cl)c(C(=O)O)c3)C(=O)NC2=O)c1 [SB-390769] to COc1cccc(C(=O)Nc2cccc(Oc3ccc4nc(NC(=O)C5CC5)cn4n3)c2)c1, the “%Inh” value rises from 0% to 27%.

O=c1[nH]cc(-c2ccc(N3CCOCC3)cc2)c2sc(-c3cn[nH]c3)cc12 [GSK2276055] and Nc1ncc(-c2ccc3nccc(-c4ccncc4)c3c2)cc1S(=O)(=O)N1CCOCC1 [GSK1627798] are the same in “%Inh” value: 0% for the first, 0% for the second.

CC(C)(C)c1ccc2nccc(Nc3cccc(O)c3)c2c1 [GW856795] and c1ccc(-c2n[nH]cc2Nc2ccnc3ccccc23)nc1 [GW694077] are the same in “%Inh” value: 0% for the first, 0% for the second.

First: CCS(=O)(=O)c1ccc(OC)c(Nc2nccc(-c3c(-c4cccc(NC(=O)c5c(F)cccc5F)c4)nn4ncccc34)n2)c1 [GSK326180]
Second: COc1cc(Nc2nccc(-c3c(-c4cccc(NC(=O)c5c(F)cccc5F)c4)nn4ncccc34)n2)cc(OC)c1OC [GSK327238]
The “%Inh” value of the first is lower: 0% for the first, 26% for the second.

First: CC(C)c1nc(-c2cccc(NS(=O)(=O)c3c(F)cccc3F)c2F)c(-c2ccnc(Nc3ccc(N4CCOCC4)nc3)n2)s1 [GSK2008607]
Second: CC(=O)N1CCN(c2ccc(Nc3nccc(-c4sc(C(C)C)nc4-c4cccc(NS(=O)(=O)c5cccc(Cl)c5)c4)n3)cn2)CC1 [GSK1660437]
The “%Inh” value of the first is higher: 91.3% for the first, 89% for the second.

First: Fc1ccc(-c2ncn(C3CCNCC3)c2-c2ccnc(Oc3ccc(-c4ccccc4)cc3)n2)cc1 [SB-245391]
Second: CN1CCN(Cc2cccc(-c3ccc4c(Nc5ccc(Oc6ccccc6)cc5)ccnc4c3)c2)CC1 [GW578342]
The “%Inh” value of the first is higher: 4% for the first, 1% for the second.

O=C(Nc1n[nH]c2cc(-c3ccoc3)ccc12)C1CC1 [SB-738481] and C[C@@H]1CC[C@@H](C(=O)Nc2ccccc2)CN1c1cc(-c2ccc3c(N)n[nH]c3c2)nc(N)n1 [GSK2286062] are the same in “%Inh” value: 0% for the first, 0% for the second.

Going from Nc1ncc(-c2cccnc2)c2scc(-c3ccc4c(c3)CCN4C(=O)Cc3ccccc3)c12 [GSK683281] to Cn1cc(-c2ccc3c(c2)CCN3C(=O)Cc2cccc(F)c2)c2c(N)ncnc21 [GSK2603358], the “%Inh” value falls from 4% to 0%.

Compared with Cc1ccc(C(=O)N2CC[C@@H](O)C2)cc1-n1c(C)cc(OCc2ccc(F)cc2F)c(Br)c1=O, O=C(Nc1ccccc1F)NC1CCN(c2ccnc(Nc3ccc(F)cc3)n2)CC1 [GSK1379800] is lower in “%Inh” value: 27% for the first, 0% for the second.

Going from CN(C)S(=O)(=O)c1cc(-c2ccc3nccc(-c4cccc(S(N)(=O)=O)c4)c3c2)cnc1N [GSK1669921] to Cc1ccc(C(=O)Nc2ccc(Nc3ccnc4cc(-c5nccs5)ccc34)cc2O)cc1.Cl [GW494702], the “%Inh” value falls from 10% to 5%.

With COCCOCCOc1cc2ncc3c4ccc(C#N)cc4[nH]c3c2cc1OC the “%Inh” value was 83%.
